Autofluor counter = counter-screen for toxin protease inhibitors: compound fluorescence | 3.1% of 360,000 active | compound autofluorescence counterscreen, microsphere flow cytometry; stronger effect = higher value | fluorescence intensity (concentration not given with the values); in the data active = fluorescence intensity above about 16000; inconclusive = no clear call, values can overlap the other calls
PfHsp40 yeast = rescue of yeast from PfHsp40 toxicity, primary screen, S. cerevisiae, ATP luminescence; S. cerevisiae expressing PfHsp40, growth rescue; 0.68% of 340,000 active; growth rescue, % at 12.5 µM; AID 504582, 2011; in the data active = growth rescue above about 28%, passing the limit was not always enough; inconclusive = no clear call, values can overlap the other calls;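 note: yeast W303a lacking pdr1 and pdr3 grown in galactose medium; growth measured after three days at 30 °C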
MazEF act = activators of E. coli MazEF toxin-antitoxin RNase, primary screen, biochemical, fluorescence, uHTS. FAM/BHQ RNA-DNA oligo cleavage fluorescence, 5 h. 0.32% of 350,000 active. activation, % at 20 µM; in the data active = activation above about 50%
BoNT-F LC inh = BoNT/F light chain protease inhibitors, primary screen, biochemical, flow cytometry, MLPCN library; 0.22% of 360,000 active; Multiplex microsphere protease cleavage assay; inhibition, % at 10 µM; Botulinum neurotoxin type F light chain protease (Clostridium botulinum); AID 588497, 2011; in the data active = inhibition above about 35%, passing the limit was not always enough; inconclusive = no clear call, values can overlap the other calls; note: plate controls were buffer without enzyme for full effect and enzyme alone for no effect
BoNT-A LC inh2 = BoNT/A light chain protease inhibitors, primary screen, biochemical, flow cytometry, MLPCN library | multiplex microsphere protease substrate cleavage | inhibition, % at 10 µM | Botulinum neurotoxin type A light chain protease (Clostridium botulinum A str. ATCC 3502) | 0.17% of 360,000 active | AID 588499, 2011; note: plate controls were buffer without enzyme for full effect and enzyme alone for no effect
Anthrax LF prot = Bacillus anthracis LF protease inhibitors, primary screen, biochemical, multiplex microsphere, MLPCN library; AID 588501, 2011; Lethal factor (Bacillus anthracis), P15917; 0.12% of 360,000 active; multiplex microsphere protease cleavage assay; inhibition, % at 10 µM; note: plate controls were buffer without enzyme for full effect and enzyme alone for no effect
Target sequence (P15917 whole entry, looked up): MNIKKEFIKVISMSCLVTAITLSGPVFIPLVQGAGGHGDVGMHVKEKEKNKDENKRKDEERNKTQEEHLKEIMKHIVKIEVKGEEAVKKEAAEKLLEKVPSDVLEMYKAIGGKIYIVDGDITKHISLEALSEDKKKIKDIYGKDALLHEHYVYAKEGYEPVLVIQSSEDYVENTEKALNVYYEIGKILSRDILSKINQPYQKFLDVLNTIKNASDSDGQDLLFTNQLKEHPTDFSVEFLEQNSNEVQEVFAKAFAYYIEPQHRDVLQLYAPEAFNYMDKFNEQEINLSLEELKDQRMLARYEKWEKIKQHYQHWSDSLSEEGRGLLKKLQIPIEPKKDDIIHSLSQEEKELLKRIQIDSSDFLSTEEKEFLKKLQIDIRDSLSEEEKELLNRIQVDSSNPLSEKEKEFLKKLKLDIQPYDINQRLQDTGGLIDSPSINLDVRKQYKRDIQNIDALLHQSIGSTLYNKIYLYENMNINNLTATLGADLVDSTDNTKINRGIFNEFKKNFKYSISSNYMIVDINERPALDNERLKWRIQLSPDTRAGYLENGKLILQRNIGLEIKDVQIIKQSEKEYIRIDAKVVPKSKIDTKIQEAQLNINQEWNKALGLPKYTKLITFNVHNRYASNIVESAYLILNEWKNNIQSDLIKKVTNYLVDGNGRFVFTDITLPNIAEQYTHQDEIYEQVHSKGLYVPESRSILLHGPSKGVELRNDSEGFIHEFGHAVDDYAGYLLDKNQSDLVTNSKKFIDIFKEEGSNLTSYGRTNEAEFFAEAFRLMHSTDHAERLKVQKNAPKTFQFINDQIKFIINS
* marks the source's active call; other numbers are inactive results; u = inconclusive; x = not tested or not shown. Hits are enriched below; roughly 4.3% of the tested compounds scored in any of these assays. Cut-off read from the data, not from the text of the source, unless noted: active = inhibition above about 30%; inconclusive = no clear call, values can overlap the other calls; inactive = below that.

SMILES	Autofluor counter	PfHsp40 yeast	MazEF act	BoNT-F LC inh	BoNT-A LC inh2	Anthrax LF prot
COc1ccc(Cl)cc1S(=O)(=O)Nc1ccc(Cl)cn1	3036	1	4	-8	-2	9
Cc1ccccc1NC(=O)/C(C#N)=C\c1cccnc1	17365*	0	-7	-6	u	0
CSCCC(NC(=O)COc1cccc2ccccc12)C(=O)O (stereo unspecified)	5330	0	0	-6	-2	0
CN(c1ccccc1)S(=O)(=O)c1cccc(NC(=O)CN2CCCc3ccccc32)c1	20032*	4	-5	-8	0	-10
CN(C)c1ccc(/C=N/N(CCC#N)C2=NS(=O)(=O)c3ccccc32)cc1	3849	-1	140*	6	0	7
CCCN(CCC)Cc1c(C(=O)N/N=C/CCc2ccccc2)nnn1-c1nonc1N	5538	-2	-2	-6	-1	0
NC(=O)CSc1nnc(-c2ccc(S(=O)(=O)N3CCCC3)cc2)n1Cc1ccco1	19668*	-1	-4	3	4	0
CC(NC(=O)COc1ccc(/C=N/NC(=O)CO)cc1)c1ccccc1 (stereo unspecified)	3373	-1	3	23	0	1
CC1CCN(C(=O)CSc2ccc(-c3ccccc3)nn2)CC1	4031	0	-5	-3	-1	-2
O=C1C=CC(=O)C2C1C1(Cl)C(Cl)=C(Cl)C2(Cl)C1(Cl)Cl (stereo unspecified)	3761	54*	2	0	0	-1
COc1cc(OC)cc(C(=O)NC(=S)NCCc2ccccc2)c1	22614*	9	-2	3	3	0
Cc1ccc(C(=O)n2cnnc2N)cc1	21599*	1	2	-6	u	0
O=C(CSc1nc2cc(Cl)ccc2s1)NCC1CCCO1 (stereo unspecified)	2787	-3	-9	-5	0	0
COc1ccc(/C=C/C(=O)N(C(C)C)C(C)C)cc1Br	11098	1	4	-8	0	-6
C/C(=N\NS(=O)(=O)c1ccc(C)c([N+](=O)[O-])c1)c1cc2ccccc2o1	16518*	-1	-5	-5	-1	-4
O=C(CCCCCN1C(=O)c2ccccc2C1=O)Nc1ccccc1	9863	0	5	8	1	-2
COc1cccc(NC(=O)CN(C)C(=O)C2CC(=O)N(CCc3ccc(OC)c(OC)c3)C2)c1 (stereo unspecified)	4006	-2	10	-2	0	0
O=C(NCCNc1ccc(Cl)cc1[N+](=O)[O-])c1ccccc1F	4266	3	3	u	-3	-8
CCn1cc(CN2CCC(n3nccc3NC(=O)c3ccccc3C)CC2)c(C)n1	5239	-1	7	-6	-2	2
COC(=O)[C@H](Cc1ccc(O)cc1)NC(=O)Cn1cnc2c(OCc3ccccc3)ncnc21	3516	0	3	0	0	-2
CC(CCc1ccccc1)N1CCN(C)CC1 (stereo unspecified)	x	0	-1	x	x	x
O=C(N/N=C/c1c(F)cccc1Cl)c1cc(C2CC2)[nH]n1	5823	0	5	3	-1	4
O=C(CCNS(=O)(=O)c1ccc(Cl)cc1)NCc1ccccn1	17910*	0	-15	-11	-8	-5
COC(=O)C1=C(C)N(C(C)C)C(=O)C1(NC(=O)C1CCCCC1)C(F)(F)F (stereo unspecified)	19805*	0	-1	2	u	-4
CN(C(=O)/C(N=Nc1cccc(C(F)(F)F)c1)=C(\O)C(F)(F)F)c1ccccc1	16687*	2	1	-1	-1	-1
O=C(N/N=C/c1ccc(Cl)cc1Cl)C(=O)NC1CC1	4561	0	7	-6	0	2
COc1ccccc1NC(=O)C1CCCCN1S(=O)(=O)c1ccc(F)cc1 (stereo unspecified)	16434*	1	-5	3	1	-2
CCCCNC(=O)C1c2ccccc2OCC(=O)N1Cc1ccccc1 (stereo unspecified)	5782	x	x	6	0	-6
O=C(c1ccc2c(c1)CCC2)N1CCN(Cc2c(F)cccc2Cl)CC1	3986	x	5	6	0	-4
O=C(Nc1ccc(F)cc1)N1CCC(c2nc3c(nnn3Cc3cccc(Cl)c3)c(=O)[nH]2)CC1	25569*	0	-13	-10	-5	-2

Screens: PubChem BioAssay, several laboratories
